Data from PubChem BioAssay AID371 (SRMLSC, 2006).
About 280 (8.5%) of roughly 3,300 compounds were called active.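 How the source made its calls: active means mean growth inhibition over the two runs of 50% or more; inactive means mean growth inhibition under 50%.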 Many of the other results were omitted from the sample, so actives are more common in it than they were.

Test: A549 NSCLC cell proliferation inhibitors – ATP luminescence, human non-small cell lung line, primary screen (AID 371);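 further: compound exposure lasted 72 h before the ATP read; 0% = untreated cell signal and 100% = no luminescence left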
Conditions: at 10 µM, active compounds read high

| Compound | growth inhibition |
| --- | --- |
| CCCCC(=O)Nc1c(O)c2ccccc2[nH]c1=O | 3.38% (inactive) |
| Clc1ccc2[nH]c3c(NCCCN4CCOCC4)ncnc3c2c1 | 89.9% (active) |
| Cc1ccc2nc(NCc3ccccc3)[nH]c2c1 | 66.2% (active) |
| CCCOc1ccc2nc(NC(=O)OC)[nH]c2c1 | 48.4% (inactive) |
| COc1cccc(C(=O)N2CCN(Cc3ccccn3)CC2)c1OC | -2.78% (inactive) |
| Cc1nc2c(o1)CCc1ccccc1C2O (stereo not drawn) | 0.13% (inactive) |
| Cc1nc(-c2coc3cc(OCC(=O)O)ccc3c2=O)cs1 | 13.4% (inactive) |
| CCOC(=O)N1CCN(C2OC(=O)c3ccccc32)CC1 (stereo not drawn) | -1.65% (inactive) |
| CC(=O)Oc1ccccc1C1OC(=O)c2ccccc2N1C(C)=O (stereo not drawn) | 4.51% (inactive) |
| CC(C)N=c1cc2n(-c3ccc(Cl)cc3)c3ccccc3nc-2cc1Nc1ccc(Cl)cc1 | 92.5% (active) |
| CCN(CC)C(=O)CSC1=C(C#N)C(c2ccco2)C(C(=O)OCCOC)=C(C)N1 (stereo not drawn) | 1.8% (inactive) |
| Cc1ccc(-n2c(SCC(=O)NCc3ccco3)nc3nc4c(cc3c2=O)COC(C)(C)C4)cc1 | 7.55% (inactive) |
| CC(C)Cc1nc(N2CCN(C(=O)c3ccco3)CC2)c(C#N)c2c1CCC2 | 57.2% (active) |
| CC(=O)Oc1oc(-c2ccccc2)nc1/C=N/c1ccccn1 | 17.6% (inactive) |
| Cc1cc(C)n(CC2CC(=O)N(c3ccc(Cl)c(Cl)c3)C2=O)n1 (stereo not drawn) | 0.6% (inactive) |
| CC(C)Cc1nc(N2CCCCC2)c(C#N)c2c1CCC2 | 20.9% (inactive) |
| O=C(NCc1cccnc1)c1ccc(=O)oc1 | -2.22% (inactive) |
| Cc1ccc(S(=O)(=O)c2cc3c(=O)n4cccc(C)c4nc3n(CC3CCCO3)c2=N)cc1 (stereo not drawn) | 7.96% (inactive) |
| Clc1ccc(-n2ncc3c(NCc4ccccn4)ncnc32)cc1 | 12.7% (inactive) |
| O=C1C(=O)N(CCN2CCOCC2)C(c2ccccn2)/C1=C(/O)c1ccccc1 (stereo not drawn) | 4.51% (inactive) |
| O=c1[nH]c(-c2ccccn2)nc2ccccc12 | 57.6% (active) |
| Oc1ccc(Br)cc1CNn1cnnc1 | 3.94% (inactive) |
| CC1(C)Cc2c(c(-c3ccccc3)nc(N3CCCC3)c2C(N)=O)CO1 | 7.2% (inactive) |
| COC(=O)CSc1nc(C)c(Oc2ccccc2)c(=O)[nH]1 | -3.23% (inactive) |

| Compound | growth inhibition |
| --- | --- |
| CCCCn1c(O)c(C=NCCCN(C)C)c(=O)[nH]c1=O | -0.32% (inactive) |
| CCN(CC)CCNC(=O)c1c(C)oc2cc(Br)c(OC)cc12 | 29.2% (inactive) |
| Nc1nonc1-c1noc(-c2ccccc2)n1 | 8.32% (inactive) |
| CC1(C)Cc2c(c(N3CCOCC3)nc3sc4c(NCc5ccco5)nnnc4c23)CS1 | 32.9% (inactive) |
| CCSc1nnc(NC(=O)C(C(F)(F)F)C(F)(F)F)s1 | 7.68% (inactive) |
| COC(=O)CNc1nc(-c2cccnc2)nc2ccccc12 | 6.85% (inactive) |
| O=C(Nc1ccc2c(c1)OCO2)c1cc2n(n1)C(C(F)(F)F)CC(c1ccccc1)N2 (stereo not drawn) | 10.4% (inactive) |
| c1ccc(-c2nnc(OCCN3CCOCC3)c3ccccc23)cc1 | -0.08% (inactive) |
| CCCOC(=O)CSC1=C(C#N)C(c2ccc3c(c2)OCO3)CC(=O)N1 (stereo not drawn) | 50.4% (active) |
| O=C(NCCCn1ccnc1)C(Cc1ccccc1)N1C(=O)c2ccccc2C1=O (stereo not drawn) | 2.6% (inactive) |
| C1CCC(C(CC2CCCCN2)C2CCCCC2)CC1 (stereo not drawn) | 91.8% (active) |
| CC(C)N1CCc2c(sc(N)c2C#N)C1 | 17.2% (inactive) |
| O=C(O)CC(SCc1ccc(C(=O)O)o1)C(=O)O (stereo not drawn) | -5.57% (inactive) |
| COc1ccc(OC)c(C2/C(=C(\O)c3ccc4c(c3)OCCO4)C(=O)C(=O)N2CCCN(C)C)c1 (stereo not drawn) | 7.35% (inactive) |
| COc1cc(C2Nc3cccc4cccc(c34)N2)cc(OC)c1OC(C)=O | 68.5% (active) |
| Cc1ccc2[nH]c3c(c2c1)CN(C(=O)CN1CC(C)OC(C)C1)CC3 (stereo not drawn) | 3.04% (inactive) |
| CCOC(=O)c1c(C)[nH]c(/C(C)=N/O)c1C | 12.8% (inactive) |
| Cn1nnnc1-c1cc(Br)ccc1NC(=O)c1ccccc1 | 10.8% (inactive) |
| COCCNc1nc2c(c(=O)n(C)c(=O)n2C)n1Cc1cccc(C(F)(F)F)c1 | 36.4% (inactive) |
| CC(C)(C)c1ccc(C(O)CCCN2CCC(C(O)(c3ccccc3)c3ccccc3)CC2)cc1 (stereo not drawn) | 95.9% (active) |
| C[C@]12CC[C@@H]3c4ccc(OS(=O)(=O)O)cc4CC[C@H]3[C@@H]1CCC2=O | -4% (inactive) |
| O=c1c(C=NCCCn2ccnc2)c(-c2ccccc2)[nH]n1-c1nc2ccccc2s1 | 17% (inactive) |
| CCN(CC)c1ncc(C)c(=O)[nH]1 | -0.05% (inactive) |
| C/C(=N\O)c1ccc2[nH]ccc2c1 | 9.01% (inactive) |
